A selection: hits, their analogues and other compounds. The true share with any hit is near 9.2%.
FLuc counter = firefly luciferase modulation, counter-screen for miR-21 project; P08659; purified FLuc, Km substrates, luminescence inhibition; Potency, µM (top dose mostly 57.5 µM), for the others: at the top dose activity change, negative = inhibition, usual class: inhibitors; actives 6.9% (n = 360,000);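 note: plate controls were vehicle for no effect and reference inhibitor for full effect; nearly all actives have a fitted effect of over 55% in size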
Target sequence (P08659 whole entry, looked up): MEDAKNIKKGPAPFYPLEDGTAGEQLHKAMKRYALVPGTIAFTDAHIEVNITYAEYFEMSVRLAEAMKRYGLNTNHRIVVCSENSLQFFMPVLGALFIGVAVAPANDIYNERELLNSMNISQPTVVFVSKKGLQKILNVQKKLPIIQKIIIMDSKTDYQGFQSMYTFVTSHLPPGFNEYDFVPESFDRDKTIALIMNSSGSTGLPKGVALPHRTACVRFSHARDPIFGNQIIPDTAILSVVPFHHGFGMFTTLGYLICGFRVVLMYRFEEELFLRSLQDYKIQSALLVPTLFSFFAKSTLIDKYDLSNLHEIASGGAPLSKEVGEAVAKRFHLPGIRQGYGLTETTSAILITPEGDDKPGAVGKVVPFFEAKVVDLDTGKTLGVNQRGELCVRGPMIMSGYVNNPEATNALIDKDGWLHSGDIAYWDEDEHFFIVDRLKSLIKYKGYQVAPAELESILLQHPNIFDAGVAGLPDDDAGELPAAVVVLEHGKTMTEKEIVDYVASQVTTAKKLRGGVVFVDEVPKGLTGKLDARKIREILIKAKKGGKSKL
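Biochemical qHTS of compounds, final roughly 60 µM downward over six points, against 10 nM purified firefly luciferase using Km concentrations of substrates (10 uM D-luciferin, 10 uM ATP) in Tris acetate pH 7.5 buffer; luminescence output.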
ELG1 genotox = induces genotoxicity in HEK293T cells with luciferase-tagged ELG1; Potency, µM (doses to about 46 µM), for inactives: top-dose activity change, positive = activation, hits mostly activators; actives 1.3% (n = 330,000); HEK293T ELG1-luciferase reporter, luminescence, 16 h; note: % of control where 0% means no effect; nearly all actives have a fitted effect of over 60% in size
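After overnight (16 hr) compound treatment at 37 °C, ELG1-luciferase HEK293T cells were lysed with ONE-Glo; luminescence quantified 30 min later at room temperature.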
Rab9 promoter act = activators of Rab9 promoter; Huh7 Rab9 promoter-luciferase reporter, luminescence, 24 h; Potency, µM (top dose mostly 9.22 µM), without a hit: at the top dose activation, negative = inhibition, hits mostly activators; actives 2.8% (n = 320,000); AID 485297; note: % of control where 0% means no effect; nearly all actives have a fitted effect of over 60% in size
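Huh7 reporter line, Rab9 promoter upstream of luciferase. Compound exposure 24 h at 37 °C in reduced-serum medium with 10% FBS. Read-out: luminescence.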
NPC1 prom act = NPC1 promoter activation; Potency, µM (series often up to 9.22 µM), inactives show at the top dose activation, usual class: activators; actives 2.4% (n = 320,000); Huh7 NPC1 promoter luciferase reporter, 24 h; note: % of control where 0% means no effect; nearly all actives have a fitted effect of over 60% in size
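Cells: Huh7 expressing luciferase under the NPC1 promoter, 1500/well. Seeded 2 h, compound added, incubated 24 h at 37 °C. Luciferase reagent, 10 min ambient, then luminescence.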
SMN2 splice up = SMN2 splice variant enhancement | HEK293 SMN2-luciferase splicing reporter, luminescence, 30-36 h | Potency, µM (doses to about 46.1 µM), inactives show at the highest dose activity change, positive = activation, most hits filed as activators | actives 2.8% (n = 210,000) | AID 1458; note: % of control where 0% means no effect; nearly all actives have a fitted effect of over 55% in size
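HEK293 cells carry an SMN2 minigene-luciferase reporter in which exon 7 inclusion puts luciferase in frame. Cells were seeded at 2000 cells/well, attached for 10-12 hours, then exposed to compounds for 30-36 hours at 37C before ONE-Glo luminescence.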
ELG1 repair inh = blocks ELG1-dependent DNA repair in HEK293T cells | actives 2.3% (n = 330,000) | HEK293T ELG1-luciferase reporter, luminescence, 16 h; DNA damage induced by 5-fluorouridine | Potency, µM (top dose mostly 46.1 µM), for the others: at the highest dose activity change, negative = inhibition, usual class: inhibitors | AID 504467; note: % is set by controls: 0 for no effect and ±100 for the full control effect; nearly all actives have a fitted effect of over 55% in size
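Luminescence from the luciferase reporter, measured 30 min after ONE-Glo reagent at room temperature, was the read-out. Beforehand, 2,000 cells per well were exposed for 16 hr at 37 °C to 5-fluorouridine together with compound or vehicle.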
An asterisk follows results filed as active; [ ] = another dose, or the depositor's remark. Calls come from the whole dose curve; as a rule, active = well fitted curve in the direction sought with a large enough effect; inconclusive = small, poorly fitted or top-dose-only effect, or another doubt; inactive = no such curve, though single readings can be large; an effect the other way counts as inactive or inconclusive. Potency is the fitted concentration of half-maximal effect.

What do the screens show for `Cc1ccc(C(=O)/C=C\NCc2ccccc2)cc1`?
FLuc counter: 11µM*; ELG1 genotox: 14%; Rab9 promoter act: inconclusive; NPC1 prom act: inconclusive; SMN2 splice up: inconclusive; ELG1 repair inh: inconclusive

What do the screens show for `CC(C)(C)c1ccc(C(=O)Nc2cccc(C(=O)N3CCOCC3)c2)cc1`?
FLuc counter: 0.54µM*; ELG1 genotox: inconclusive; Rab9 promoter act: 0.89µM*; NPC1 prom act: 1.3µM*; ELG1 repair inh: inconclusive

Results for CC(=O)Nc1cccc(Oc2ccc(-c3noc(C)n3)cc2)c1 ?
FLuc counter: 12µM*; ELG1 genotox: 9.2µM*; Rab9 promoter act: 1.6µM*; NPC1 prom act: 3.2µM*; SMN2 splice up: 10µM*; ELG1 repair inh: inconclusive

Results for COCCN(C(=O)CCC(=O)Nc1cc(C)on1)C(C(=O)NC1CCCC1)c1ccccc1C (stereo not drawn) ?
FLuc counter: 2%; ELG1 genotox: 1%; Rab9 promoter act: 2%; NPC1 prom act: -2%; ELG1 repair inh: 6%

Results for Cc1cc(C(=O)Nc2ccccc2Cl)n(-c2ccccc2)n1 ?
FLuc counter: 2%; ELG1 genotox: 0%; Rab9 promoter act: -13%; NPC1 prom act: -2%; ELG1 repair inh: 15%

What do the screens show for `O=c1c2ccccc2nc2sc3ccccc3n12`?
FLuc counter: 5.4µM*; ELG1 genotox: inconclusive; Rab9 promoter act: 4µM*; NPC1 prom act: 4µM*; SMN2 splice up: 14µM*; ELG1 repair inh: inconclusive

Results for Cc1ccc(-c2noc(CN(C(=O)CCN3C(=O)c4ccccc4C3=O)C(C)C)n2)cc1 ?
FLuc counter: 8%; ELG1 genotox: 0%; Rab9 promoter act: 3%; NPC1 prom act: -6%; SMN2 splice up: -8%; ELG1 repair inh: -15%

What do the screens show for `Cc1occc1C(=O)N/N=C/C(Br)=C\c1ccccc1`?
FLuc counter: 2.1µM*; ELG1 genotox: inconclusive; Rab9 promoter act: 0.89µM*; NPC1 prom act: 2.5µM*; ELG1 repair inh: inconclusive

Results for COc1ccc(CC(=O)N(Cc2ccccc2)c2ccccc2)cc1S(=O)(=O)N1CCOCC1 ?
FLuc counter: -3%; ELG1 genotox: -19%; Rab9 promoter act: 8%; NPC1 prom act: -5%; ELG1 repair inh: 16µM*

Results for CN(C)c1ccc(C2(c3ccc(N(C)C)cc3)OC(=O)c3cc(N(C)C)ccc32)cc1 ?
SMN2 splice up: -2%

How did Cc1ccc(CNCCCSc2ncccn2)cc1 do in these assays?
FLuc counter: 2%; ELG1 genotox: -10%; Rab9 promoter act: 0%; NPC1 prom act: -5%; ELG1 repair inh: 4%

How did O=C(COC(=O)/C=C/c1ccccc1)NNC(=O)c1ccccc1F do in these assays?
FLuc counter: -6%; ELG1 genotox: 3%; Rab9 promoter act: 3%; NPC1 prom act: -1%; ELG1 repair inh: inconclusive

Results for COc1cccc(-c2ncc3ccccn23)c1 ?
FLuc counter: 8.5µM*; ELG1 genotox: inconclusive; Rab9 promoter act: 2.8µM*; NPC1 prom act: 4µM*; SMN2 splice up: 14µM*; ELG1 repair inh: inconclusive

How did COc1cccc(NC(=O)c2oc3ccccc3c2NC(=O)COc2ccccc2C)c1 do in these assays?
FLuc counter: -14%; SMN2 splice up: 16%

What do the screens show for `Cc1ccc(NC(=O)CN(C)C(=O)CSc2nnc(NC(C)C)s2)cc1`?
FLuc counter: 0%; ELG1 genotox: 4%; Rab9 promoter act: 2%; NPC1 prom act: 12%; ELG1 repair inh: -10%

What do the screens show for `CCN(CC)c1ccc(/C=N/NC(=O)c2ccco2)c(O)c1`?
FLuc counter: 5.4µM*; ELG1 genotox: 23µM*; Rab9 promoter act: -17%; NPC1 prom act: -5%; ELG1 repair inh: inconclusive

Source: PubChem BioAssay
